PI4K2A block = qHTS for small molecular inhibitors of PI4K2A; activity change, negative = inhibition, % at 76.9 µM; hit rate 0.13% among 420,000; Phosphatidylinositol 4-kinase type 2-alpha (Homo sapiens), Q9BTU6; purified PI4K2A, ADP-Glo luminescence, 1 h; hits give low values; in the data active means activity change below about -50%; inconclusive means mostly about -30% to -49%;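 further: -100% = wells without enzyme as full effect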
Target sequence (Q9BTU6 whole entry, looked up): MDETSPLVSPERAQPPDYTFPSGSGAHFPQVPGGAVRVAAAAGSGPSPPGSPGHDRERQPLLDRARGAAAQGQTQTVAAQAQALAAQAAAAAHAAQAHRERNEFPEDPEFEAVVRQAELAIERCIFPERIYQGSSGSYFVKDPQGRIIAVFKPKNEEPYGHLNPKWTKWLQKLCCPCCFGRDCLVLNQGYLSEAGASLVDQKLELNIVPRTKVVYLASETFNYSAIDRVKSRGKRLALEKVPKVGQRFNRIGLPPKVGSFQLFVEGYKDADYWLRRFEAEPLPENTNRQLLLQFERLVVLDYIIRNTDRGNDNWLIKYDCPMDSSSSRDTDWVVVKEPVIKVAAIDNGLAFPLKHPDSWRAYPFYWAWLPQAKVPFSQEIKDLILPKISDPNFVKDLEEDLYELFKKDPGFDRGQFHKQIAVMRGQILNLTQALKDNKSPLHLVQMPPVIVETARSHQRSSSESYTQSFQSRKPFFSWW
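Compounds are screened against recombinant PI4K2A using PI as substrate and ATP, the latter dispensed at 300 microM. Reactions run one hour at ambient temperature before ADP-Glo detection; full inhibition defined by wells lacking enzyme.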
DRD3 agonist = qHTS of D3 Dopamine Receptor Agonist: qHTS | hit rate 0.58% among 410,000 | D3R DiscoveRx beta-arrestin cells, luminescence, 90 min | AID 652048, 2013 | D(3) dopamine receptor (Homo sapiens), P35462 | max activation, %; in the data active means max activation above about 30%; further: 0% is about no effect
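Cells at 1500/well, incubated overnight, then treated with pinned compounds (dopamine as control) for 90 min at 37 degrees C. DiscoveRx reagent added for 30 - 60 minutes at room temperature; luminescence read.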
LDHA inh = qHTS assay for inhibitors of human lactate dehydrogenase; L-lactate dehydrogenase A chain (Homo sapiens), P00338; purified LDHA, NADH/diaphorase-resazurin fluorescence; hits give low values; activity change, % (values are at about 110 or 230 µM); hit rate 0.15% among 480,000; in the data active means activity change below about -30%; inconclusive means mostly about -25% to -30%;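 further: plate controls were DMSO wells for no effect and wells without enzyme for full effect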
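Human LDH5 at 2 nM final in Tris HCl pH 7.4 with 0.06 mM NADH and 0.2 mM pyruvate, reacted 5 minutes at room temperature. Remaining NADH coupled via diaphorase/resazurin; resorufin fluorescence read at 0 and 20 minutes, normalized to enzyme-free and DMSO wells.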
pAkt inh = HTS Assay for Inhibitors of Akt Phophorylation: Primary Screen; AID 651550, 2012; activity change, % for hits at 50 µM; Neuro2A IGF-stimulated pAkt S473 HTRF, 20 min; hits give low values; hit rate 0.32% among 360,000; in the data active means activity change below about -80%; inconclusive means mostly about -51% to -80%; further: on the % scale 0 is the no-effect control and ±100 the full control effect
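Single-point screen (50 µM final compound) in Neuro2A cells stimulated 20 min with 6 nM IGF at 37 deg C. After lysis, Ser473-phosphorylated Akt read by HTRF (ex 330 nm, em 615/665 nm) as the 665/615 ratio.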
DRD3 antagonist = qHTS of D3 Dopamine Receptor Antagonist: qHTS; D(3) dopamine receptor (Homo sapiens), P35462; hit rate 2.5% among 360,000; D3R cells, DiscoveRx beta-arrestin luminescence, antagonist mode; hits give low values; max response, negative = inhibition, %; in the data active means max response below about -50%; inconclusive means no clear call, values can overlap the other calls; further: on the % scale 0 is the no-effect control and ±100 the full control effect
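Cells plated overnight at 1500 cells/well, then exposed to library compounds with dopamine controls for 90 minutes at 37 degrees C. DiscoveRx reagent added for 30–60 minutes at room temperature; luminescence read, quantitative HTS format.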
RGS4 inhibitor = Inhibitors of Regulator of G Protein Signaling (RGS) 4: qHTS; Regulator of G-protein signaling 4 (Homo sapiens), P49798; Transcreener GDP fluorescence polarization, RGS4-accelerated GTP hydrolysis; Potency, µM (titrated, usually from 114 µM), for inactives: at the highest dose activity change, negative = inhibition, actives largely listed as inhibitors; hit rate 0.039% among 390,000; active means well fitted inhibition curve with a large enough effect; inconclusive means small, poorly fitted or top-dose-only effect; inactive means no such curve, though single readings can be large or run the other way; further: potency means the concentration at half of the fitted maximal effect; on the % scale 0 is the no-effect control and ±100 the full control effect; nearly all actives have a fitted effect of over 75% in size
Target sequence (P49798 whole entry, looked up): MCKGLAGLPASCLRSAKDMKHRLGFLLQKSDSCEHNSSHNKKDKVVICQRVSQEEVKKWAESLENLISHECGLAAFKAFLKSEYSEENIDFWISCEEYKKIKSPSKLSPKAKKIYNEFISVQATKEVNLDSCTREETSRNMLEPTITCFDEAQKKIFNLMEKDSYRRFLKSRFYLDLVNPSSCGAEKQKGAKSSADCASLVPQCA
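MLSMR compounds (23 nl, pin-transferred) preincubated 10 min at room temperature with a 500nM (2x) first reagent, then RGS4 at 900nM (2x) plus Transcreener GDP mix added; fluorescence polarization (620/688 nm) read before and after 90 min at 30 °C.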
* = called active by the depositor; i = inactive; ? = inconclusive; · = no result given; ! = not active in a repeat; [ ] = dose if it differs, or a comment. A selection: hits, their analogues and other compounds. The true share with any hit is near 2.8%.

SMILES	PI4K2A block	DRD3 agonist	LDHA inh	pAkt inh	DRD3 antagonist	RGS4 inhibitor
O=C1c2ccsc2SCCN1Cc1c(F)cccc1Cl	-1	2	-7	i	2	13%
Cc1ccccc1NC(=S)NC1CCN(Cc2ccccc2)CC1	1	-29	2	i	-50*	-2%
CC(C(=O)O)c1cccc(Oc2ccccc2)c1 (stereo not drawn)	4	-29	-10	i	-62*	14%
CCCCNc1c(-c2ccc(OC)c(SC(C)CC)c2)nc2cnccn12 (stereo not drawn)	-4	53*	2	i	79	-18%
O=C(OCc1cc(=O)oc2cc(O)ccc12)C1CCCC1	·	·	6	·	·	·
O=C(Nc1nc(C23CC4CC(CC(C4)C2)C3)cs1)C(c1ccccc1)c1ccccc1	·	·	-23	·	·	·
CC(/C=C1\SC(=S)N(NC(=O)c2ccc(C)cc2)C1=O)=C\c1ccccc1	-10	-7	4	i	-52*	-8%
COc1ccccc1C1C2=C(CC(C)(C)CC2=O)Nc2n[nH]c(-c3ccccc3)c21 (stereo not drawn)	·	·	-3	·	·	·
CCOc1ccc(CCN2C(=S)N([C@@H](Cc3ccccc3)CN3CCC[C@@H]3CN3C(=S)NC[C@@H]3Cc3ccc(O)cc3)C[C@@H]2CC(C)C)cc1	-8	-2	-13	i	0	·
CN1CCN(c2oc(-c3ccccc3Cl)nc2S(=O)(=O)c2ccccc2)CC1	-1	-7	-8	i	-79*	3%
c1cnc(N2CCN(Cc3ccc4c(c3)OCO4)CC2)nc1	-2	56*!	0	i	?	?
C=C(C)Cn1c(SC)nc2c1c(=O)n(C)c(=O)n2C	·	·	-1	·	·	·
Cc1ccc(C)c2nc3sc(C(=O)N4CCCc5ccccc54)c(N)c3cc12	4	-19	-7	i	-54*	-23%
Nc1nc(N2CCN(c3ccccn3)CC2)nc2ccccc12	-6	-1	-30*	i	-23	19%
OCCOCCN1CCN(C(c2ccccc2)c2ccc(Cl)cc2)CC1 (stereo not drawn)	-7	-86	-3	i	-89*	-20%
O=C(O)Cn1c(SCc2cccc3ccccc23)nc2ccccc21	-4	1	4	i	?	12%
N#CCCN1CCN(Cc2cc(-c3ccccc3)ccc2O)CC1	3	-10	-8	i	-96*	-9%
CC(C)CC1C(C#N)=C(N)OC2=C1C(=O)CC(c1ccccc1)C2 (stereo not drawn)	1	-16	0	i	-63*	6%
O=C(NCN1CCN(c2ccccc2F)CC1)c1ccccc1	0	-2	0	·	?	-10%
O=C(Nc1ccccc1O)c1cc(-c2ccncc2)nc2ccccc12	·	·	32	·	·	·
CCCCn1nc(C(=O)Nc2c(C)cccc2CC)c2ccccc2c1=O	·	·	3	·	·	·
Clc1cccc2c3c([nH]c12)CCNC3	0	-44	-1	i	-60*	-11%
CCNC(=O)c1cc(-c2cccs2)nc2ccccc12	·	·	-1	·	·	·
Cc1cn([C@@H](CCCCN)C(=O)NCCCCCCCCCCC(=O)N2CCNCC2)nn1	-11	2	-1	i	15	-5%
Cc1cccc(C)c1NC(=O)C(NC=O)c1ccc(Cl)cc1 (stereo not drawn)	-2	-6	-2	i	-56*	6%
SMILES	PI4K2A block	DRD3 agonist	LDHA inh	pAkt inh	DRD3 antagonist	RGS4 inhibitor
Cc1ccc(S(=O)Cc2nc(-c3ccc(C(=O)NCCN4CCCCC4)cc3)oc2C)cc1 (stereo not drawn)	·	·	-2	·	·	·
N#Cc1c(NC(=O)Cn2cnc3ccccc3c2=O)oc(-c2ccccc2)c1-c1ccccc1	3	5	-1	i	-61*	1%
COc1ccc(-c2cc(C(=O)NCC(C)C)c3ccccc3n2)cc1	·	·	3	·	·	·
Nc1ccc(-c2cnc[nH]2)cc1[N+](=O)[O-]	-51*	-24	-9	i	?	-17%
C/C(Nc1ccccc1C(F)(F)F)=C1/CCOC1=O	-3	-6	-4	i	-10	14%
Cn1c(=O)[nH]c(=O)c2c1nc(SCCN1CCCCC1)n2CCc1ccccc1	·	·	-9	·	·	·
COc1cc(/C=C(/C#N)C(=O)c2c(Cl)cccc2Cl)cc(OC)c1O	·	·	15	·	·	·
S=C1NC[C@H](Cc2ccccc2)N1CC1CCN(CCCCc2ccccc2)CC1	-3	-41	-4	i	-93*	12%
CN(c1ccccc1)S(=O)(=O)c1ccc(C(=O)NCC(c2ccco2)N2CCCCC2)cc1 (stereo not drawn)	3	-16	-1	i	?	10%
O=C1c2cc(Br)ccc2N(Cc2ccc(Br)cc2)S(=O)(=O)C1c1cc(Cl)c(Cl)cc1[N+](=O)[O-] (stereo not drawn)	-4	7	-43*	i	4	1%
CC1CCCC(NC(=O)CSc2n[nH]c(=O)n2Cc2ccccc2)C1C (stereo not drawn)	-3	48*	-4	i	-4	19%
CCN(CC)C(=O)c1cc(C(=O)Nc2ccc(F)c(Cl)c2)n(C)n1	·	·	-5	·	·	·
Oc1cccc(C=NNc2ccccn2)c1	-1	-3	7	i	-1	4%
COc1ccc(S(=O)Cc2ccc(C(=O)N3CCN(c4cccc(C)c4C)CC3)o2)cc1 (stereo not drawn)	-5	45*!	-1	i	89	11%
Cc1cc(-c2c(C)[nH]n(-c3ccc(Cl)cc3)c2=O)n[nH]1	-1	-11	8	i	-60*	23%
CC(=O)ON=C1C=CC(=C(C#N)c2ccccc2)C=C1	-12	-26	0	i	-105*	·
CSCCC(NS(=O)(=O)c1ccccc1)C(=O)OCc1nc2ccsc2c(=O)[nH]1 (stereo not drawn)	-2	4	-2	i	3	-13%
CN(C)C(=O)CN1CCN(C(C(=O)O)c2c[nH]c3ccccc23)CC1 (stereo not drawn)	·	·	9	·	·	·
CCCN(CCO)Cc1ccc(Cl)c(Cl)c1	13	-32	?	i	-59*	11%
Cc1cccc(-c2nc(C#N)c(N3CCOCC3)o2)c1	·	·	-31*	·	·	·
CC1CC(C)CN(S(=O)(=O)c2ccc3c(c2)CC(C)N3C(=O)C2CC2)C1 (stereo not drawn)	0	-20	-3	·	-110*	19%

Screening results (PubChem BioAssay)
